Measurements: PubChem BioAssay AID651597 (National Center for Advancing Translational Sciences (NCATS), 2012)
The whole screen tested about 1,100 compounds, of which about 390 (35%) were called active. Inconclusive results (about 30%) are left out. Calls come from the whole dose curve; as a rule, active = well fitted inhibition curve with a large enough effect; inconclusive = small, poorly fitted or top-dose-only effect; inactive = flat fitted curve, though single readings scatter. Some of the results follow.

Target: Luciferin 4-monooxygenase (Photinus pyralis) (UniProt P08659)
Test: qHTS of Nrf2 Activators: Hit Validation in Secondary FLuc Assay; note: nearly all actives have a fitted effect of over 65% in size
Conditions: firefly luciferase inhibition counter-screen, luminescence; series mostly up to 57.5 µM
Description: Many diseases have some form of oxidative stress injury and ties to inflammation, causing a host of problems for the patient. The antioxidant response element (ARE) plays an important role in alleviating the harmful effects of oxidative stress. The antioxidant response element (ARE) is a transcriptional regulatory element involved in the activation of genes coding for a number of antioxidant proteins and detoxifying enzymes. These enzymes work in concert to protect tissues from oxidative insults and chemical toxicities in human hepatocytes and immune cells. The protective effects of ARE activation are primarily triggered through Nrf2 (NF-E2-related factor) binding to and activating AREs. It is known that Nrf2 controls the production of over 250 antioxidant and detoxification proteins (Hu et al., 2006), thereby protecting tissues by increasing cellular antioxidant content and suppressing inflammatory signaling pathways. The transcription factor Nrf2 is a central link between oxidative chemicals, such as phenolic antioxidants and electrophilic compounds, and the activation of ARE. Nrf2 levels are constitutively low as a consequence of its interaction with Keap1, which targets its degradation (Zipper and Mulcahy, 2002). Electrophiles react with key cysteine residues in Keap1, releasing Nrf2 and allowing its translocation to the nucleus. Once within the nucleus, Nrf2 complexes with coactivators such as p300, and binds to the AREs to induce gene transcription of cytoprotective enzymes, resulting in the prevention of toxicity. Activation of Nrf2 protects tissues by increasing cellular antioxidant content and suppressing inflammatory signaling pathways. Identifying novel and potent Nrf2 activators by using the AREc32 cell line to detect ARE activation by small molecules will lead to the identification and development of probes to study protective pathways in multiple tissues. These specific probes are essential to study the ARE pathway, and eventually to determine whether this pathway does activate genes that could protect against a host of diseases, including cardiovascular diseases, obesity, diabetes, Alzheimer's, and Parkinson's disease.
This project's aim is to identify novel and potent Nrf2 activators by using the AREc32 cell line to detect ARE activation by small molecules, which will lead to the identification and development of probes to study the ARE pathway. In this counter assay, we aim to identify false positive as identified from this primary assay using an FLuc assay with an inhibiting read-out.
NIH Chemical Genomics Center [NCGC]
NIH Molecular Libraries Probe Centers Network [MLPCN]
Assay Submitter (PI): Curtis Klaassen, University of Kansas Medical Center
Assess whether an activator in the primary assay potentially causes such activation by inhibitor-induced stabilization of the firefly luciferase reporter enzyme by determining whether it inhibits firefly luciferase in the presence of Km concentrations of its substrates (ATP and D-luciferin).
Potency is the fitted concentration of half-maximal effect.

Q: For O=C1c2ccccc2-c2cc3ccccc3cc21, which Potency is on record?
A: 4780 nM (active)

Q: Clc1ccccc1Nc1ncnc(-n2cccc2)n1 was tested. Which Potency did it give?
A: 2130 nM (active)

Q: With CCOc1ccc(-n2c(O)c(N=Nc3ccc([N+](=O)[O-])cc3)c(=O)[nH]c2=O)cc1 as the molecule, how does the Potency read?
A: inactive

Q: How did the Potency turn out when Cn1c(O)c(N=Nc2ccc(S(=O)(=O)N3CCOCC3)cc2)c(=O)n(C)c1=O was run?
A: inactive

Q: Which Potency does the source give for CC(=CCOc1ccc2ccc(=O)oc2c1)C1=CC(=O)C(C)(C)O1 here?
A: inactive

Q: For O=C(O)c1ccc([N+](=O)[O-])c([N+](=O)[O-])c1, which Potency is on record?
A: inactive

Q: With O=C(Nc1ccc(Cl)c(Cl)c1)c1ccco1 as the molecule, how does the Potency read?
A: 9530 nM (active)

Q: Cc1cccc(C(=O)Nc2nnc(SCC(=O)NCc3ccco3)s2)c1 was tested. Which Potency did it give?
A: 2390 nM (active)

Q: Which Potency does the source give for Clc1cccc(/C=N\Nc2nccs2)c1 here?
A: 4780 nM (active)

Q: With NC(=O)c1c(NC(=O)c2ccccc2F)sc2c1CCC2 as the molecule, how does the Potency read?
A: 1350 nM (active)

Q: Fc1cccc(F)c1-c1nc(-c2ccc(Cl)cc2)no1 was tested. Which Potency did it give?
A: 2130 nM (active)
